High-throughput results: PubChem, several laboratories
Compounds with a hit are over-represented: about 28% of the library has one in this group of screens.
DAT uptake mod = modulates human dopamine transporter uptake under cocaine | B-score at 10 µM | AID 449768 | actives 1.3% (n = 110,000) | LLC-PK1 hDAT cells, [14C]-dopamine uptake with cocaine IC80; actives deviate in either direction;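 active = Z score or B-score, a plate-position-corrected score, falls beyond the plate's 99.7% confidence bounds, in either direction; inactive = both scores lie inside the 99.7% bounds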;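 note: scored against the spread of the other compound wells on the same plate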
Target sequence (Q01959 whole entry, looked up): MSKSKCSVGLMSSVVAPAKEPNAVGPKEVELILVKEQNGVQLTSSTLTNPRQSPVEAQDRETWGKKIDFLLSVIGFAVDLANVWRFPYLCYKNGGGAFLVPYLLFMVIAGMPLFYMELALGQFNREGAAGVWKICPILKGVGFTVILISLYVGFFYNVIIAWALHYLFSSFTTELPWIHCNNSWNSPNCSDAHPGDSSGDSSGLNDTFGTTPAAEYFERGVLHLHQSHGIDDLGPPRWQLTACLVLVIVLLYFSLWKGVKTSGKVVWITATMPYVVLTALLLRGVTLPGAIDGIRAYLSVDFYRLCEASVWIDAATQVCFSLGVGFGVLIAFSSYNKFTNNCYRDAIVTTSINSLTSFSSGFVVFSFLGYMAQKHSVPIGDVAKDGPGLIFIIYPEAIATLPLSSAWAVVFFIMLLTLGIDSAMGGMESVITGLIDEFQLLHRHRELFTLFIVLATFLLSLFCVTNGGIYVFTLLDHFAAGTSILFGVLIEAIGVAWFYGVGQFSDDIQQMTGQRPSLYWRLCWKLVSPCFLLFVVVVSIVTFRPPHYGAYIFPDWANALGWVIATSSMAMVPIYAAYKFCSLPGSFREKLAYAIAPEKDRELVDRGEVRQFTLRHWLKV
CYP2C19 inh = inhibitors of human CYP2C19; P33261; CYP2C19 Supersomes, luciferin-H EGE luminescence, 30 min; AID 778; inhibition, % at 5 µM; actives 21% (n = 96,000);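 active = CYP2C19 inhibition above a set limit at 5 µM in the primary screen, cut at about 50% in these data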;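 note: plate controls were negative control wells for no effect and 2.5 mM tranylcypromine positive control for full effect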
CYP2C9 inh = blocks human cytochrome P450 2C9; P11712; CYP2C9 Supersomes, luciferin-H conversion, luminescence; inhibition, % at 5 µM; actives 20% (n = 96,000); AID 777;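 active = blocking of liver enzyme CYP2C9 beyond about 50% at 5 µM, limit read from the data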
D1 allo mod = D1 dopamine receptor (human) allosteric modulation. HEK293 D1, CRE-luciferase, dopamine EC30 potentiation; actives deviate in either direction. B-score at 10 µM. actives 5.9% (n = 58,000);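 active = luminescence count or its row- and column-corrected plate score outside the 99.7% band of the plate's sample wells, on either side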
CYP2C9 activ = increases human cytochrome P450 2C9 activity; P11712; recombinant CYP2C9, luciferin-H conversion, luminescence; stronger effect = higher value; factor 1 = untreated enzyme, 0 = blocked; activation factor at 5 µM; actives 1.4% (n = 96,000);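 active = activation factor of 2 or more for CYP2C9 at a 5 µM dose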;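 note: 0 = sulfaphenazole-blocked wells and 1 = vehicle-only wells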
CYP2C19 activ = activators of human cytochrome P450 2C19. P33261. recombinant CYP2C19, luciferin-H EGE luminescence; stronger effect = higher value; 0 = fully inhibited enzyme, 1 = untreated enzyme. activation factor at 5 µM. 96,000 tested, under 10 active. AID 1025;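 active = activation factor of at least 2 at 5 µM in the primary screen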;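 note: 0 = wells with 2.5 mM tranylcypromine and 1 = vehicle-only wells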
* = called active by the depositor; · = not tested or not shown.

SMILES	DAT uptake mod	CYP2C19 inh	CYP2C9 inh	D1 allo mod	CYP2C9 activ	CYP2C19 activ
CCOc1ccc(NC(=O)CSc2nc3cccnc3n2CC)cc1	-0.18	45	9	-0.46	0.9	0.6
C=C1CCN(C(C(=O)OC)C(C)C)S(=O)(=O)c2ccccc21 (stereo not drawn)	-0.79	·	·	·	·	·
Cc1ccc(N=Cc2ccc[nH]2)c(O)c1	0.46	1	-6	-0.0071	1.1	1
CCOC(=O)c1cnc(-n2nc(C)cc2C)nc1NCc1ccc2c(c1)OCO2	-7*	33	62*	0.59	0.4	0.7
CSc1nc2ccc(S(=O)(=O)Nc3c(C)n(C)n(-c4ccccc4)c3=O)cc2s1	1.4	22	32	-2.1	0.7	0.8
O=C(c1cccc(S(=O)(=O)NCc2ccccc2)c1)N1CCN(Cc2ccccc2)CC1	0.0076	65*	30	·	0.7	0.4
CCOc1cc(CNCCO)cc(Br)c1OCc1ccccc1Cl	1.3	55*	-6	·	1.1	0.5
CCCC(=O)Nc1nc(-c2ccc3c(c2)OCCO3)cs1	0.62	13	86*	·	0.1	0.9
Cc1cccc(C)c1NC(=O)CSc1nc(COc2ccccc2)nc2ccccc12	0.57	66*	90*	·	0.1	0.3
CCCCN1CC[C@H]2C=CC[C@@H](C(=O)N3CCOCC3)[C@H]2C1=O	-0.085	·	·	·	·	·
CC1Sc2ccccc2N(CC(=O)N(C(C)C)C(C)C)C1=O (stereo not drawn)	-1.1	26	-5	·	1.1	0.7
Nc1ccc2nc(-c3ccc(Cl)cc3)[nH]c2c1	0.3	59*	48	·	0.5	0.4
Nc1cc(N)nc(SCC(=O)N2CCCCC2)n1	0.027	14	52*	-0.068	0.5	0.9
COc1cc(CNc2ccc(N3CCOCC3)c(C(=O)O)c2)ccc1OCC(N)=O	-0.36	-13	-11	0.79	1.1	1.1
Cc1ccc(C)c(/C(O)=C2\C(=O)C(=O)N(Cc3cccnc3)C2c2cccnc2)c1 (stereo not drawn)	-0.8	1	51*	0.042	0.5	1
CCn1c(CNc2ccccc2Cl)nnc1SCC(=O)OC1CCCCC1	2.5	70*	45	-0.55	0.6	0.3
Cc1cccc(CSc2ncnc3nc[nH]c23)c1	0.64	72*	45	·	0.5	0.3
N#CC1=C(N)Oc2cc(N)ccc2C1c1ccc(F)cc1 (stereo not drawn)	0.61	74*	50*	·	0.5	0.3
CCOc1cc(CN2CCN(CCOCCO)CC2)ccc1OC	-2.7*	-4	0	·	1	1
CSc1ccc(S(=O)(=O)Nc2ccc(N3CCOCC3)c(Cl)c2)cc1	0.53	100*	98*	-0.24	0	0
COc1cc(S(=O)(=O)NCC2OCCc3ccccc32)ccc1-n1cnnn1 (stereo not drawn)	0.32	91*	53*	·	0.5	0.1
Cn1c(=O)cc(SCC(=O)N2CCCC2)c2ccccc21	·	-5	-22	-0.44	1.2	1.1
C[N+]1(CC(=O)Nc2ccccc2Cl)CCN(C(=O)c2cccs2)CC1	-0.22	-12	-15	·	1.1	1.1
C1CCN(c2nc(N3CCCCC3)nc(N3CCNCC3)n2)CC1	0.88	11	19	-0.048	0.8	0.9
CC1=CC(C)(C)N2C(=O)C3(C(C#N)=C(N)Oc4cc(C)oc(=O)c43)c3cccc1c32 (stereo not drawn)	0.042	49	23	-0.2	0.8	0.5
SMILES	DAT uptake mod	CYP2C19 inh	CYP2C9 inh	D1 allo mod	CYP2C9 activ	CYP2C19 activ
Cc1ccccc1OCC(=O)NC(=S)Nc1ccc2c3c(cccc13)CC2	0.34	-5	-12	·	1.1	1.1
CC(OC(=O)c1cccs1)C(=O)NCC1CCCO1 (stereo not drawn)	-0.028	51*	-7	·	1.1	0.5
COC(=O)c1sccc1NC(=S)N1CCCC(C)C1 (stereo not drawn)	-0.63	7	19	·	0.8	0.9
Cc1ccc(CNC(=O)c2ccc(CNc3c(N4CCCC4)c(=O)c3=O)cc2)cc1	-0.81	80*	51*	·	0.5	0.2
C=CCn1c(SCC(=O)NCC(=O)OCC)nnc1-c1ccccn1	-1.2	1	2	-0.073	1	1
O=C(NC1CCCC1)C1CC1c1ccccc1 (stereo not drawn)	1.3	73*	63*	0.55	0.4	0.3
